Reference: PubChem BioAssay (NCI)
The panel holds about 83,000 compounds, 20% with a hit somewhere; the sample as a whole holds those more often.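 Values shown are percent growth following 48 h exposure of cells in 96-well plates to a single concentration of compound; below 10 was considered active.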 Values without a mark were called inactive. Activity calls are given as the source filed them.

How the values were obtained:
Test in all cases: NCI-60 one-dose screen, 48 h (100 = growth as untreated, 0 = no growth, -100 = all killed)
Conditions in all cases: 10 µM unless noted
NCI/ADR-RES ovarian = system: NCI/ADR-RES ovarian
T-47D breast = system: T-47D breast
BT-549 breast = system: BT-549 breast
MDA-MB-435 melanoma = system: MDA-MB-435 melanoma
SW-620 colon = system: SW-620 colon
MCF7 breast = system: MCF7 breast
HCT-116 colon = system: HCT-116 colon
HCC-2998 colon = system: HCC-2998 colon
KM12 colon = system: KM12 colon

| Structure (SMILES) | growth (NCI/ADR-RES ovarian) | growth (T-47D breast) | growth (BT-549 breast) | growth (MDA-MB-435 melanoma) | growth (SW-620 colon) | growth (MCF7 breast) | growth (HCT-116 colon) | growth (HCC-2998 colon) | growth (KM12 colon) |
| --- | --- | --- | --- | --- | --- | --- | --- | --- | --- |
| CCOC(=O)[C@@H](C)C[C@H](Cc1ccccc1)NC(=O)c1csc([C@@H](C[C@H](C(C)C)N(C)C(=O)[C@@H](NC(=O)[C@H]2C[C@H](O)CCN2C)C(C)C)OC(C)=O)n1 | 45.3% | 79.4% | -31.9% (active) | -40.9% (active) | 25.1% | 20% | -12.6% (active) | 19.6% | 5.96% (active) |
| CC12CCC3C(C=CC4=C(N)C(=O)CCC43C)C1CCC2=O (configuration not stated) | 68.7% | 73.7% | 82.6% | 113% | 15.4% | -16% (active) | 6.15% (active) | 96% | 39.5% |
| COC(=O)[C@H](Cc1ccccc1)NC(=O)c1csc([C@@H](C[C@H](C(C)C)N(C)C(=O)[C@@H](NC(=O)[C@H]2CCCCN2C)C2CC2)OC(C)=O)n1 | 15.9% | 28.3% | 2.98% (active) | -44.4% (active) | 22.8% | 19.5% | -16.9% (active) | 16.1% | 2.87% (active) |
| Nc1ccc(OCCNS(=O)(=O)c2cccc(S(=O)(=O)F)c2)c(Cl)c1 | 101% | 102% | 95.9% | 98.2% | 106% | 85.3% | 95.2% | 101% | 101% |
| COc1cc(C=C2c3ccccc3C(=O)c3ccccc32)ccc1OCCCCOc1cc2c(cc1OC)C(=O)N1CCCC1C=N2 (configuration not stated) | 6.1% (active) | -30% (active) | -40.2% (active) | -57.6% (active) | -84.4% (active) | -77.1% (active) | -85.3% (active) | -94.4% (active) | -85.7% (active) |
| O=C(Nc1ccc(Br)cc1)c1cc(Br)cc(Br)c1O | -6.08% (active) | -2.63% (active) | -28% (active) | 1.23% (active) | -15.7% (active) | 8.07% (active) | -13.9% (active) | 52.1% | -44.2% (active) |
| c1cc2c(c3c1CCNC3)OCO2 | 101% | 90.4% | 97.4% | 106% | 112% | 92.7% | 99% | 102% | 106% |
| COC(=O)[C@]12CCC(C)(C)C[C@H]1[C@H]1C(=O)C[C@@H]3[C@@]4(C)C[C@@]5(CC(C)(C)[C@@H]4CC[C@@]3(C)[C@]1(C)CC2)OO[C@@](C)(C(F)(F)F)O5 | 98.6% | 81.4% | 111% | 98.7% | 103% | 82.2% | 88.7% | 106% | 99.9% |
| CC1=C(CN)C2=C(C)C3(CC3)[C@@](C)(O)C(=O)C2=C1 | 93.8% | 88.6% | 63.3% | 97.9% | 90.7% | 85.1% | 90.4% | 92% | 101% |
| COc1cc2c(c(OC)c1OC)-c1ccc([O-])c(=O)cc1[C@@H](NC(C)=O)CC2.COc1cc2c(c(OC)c1OC)-c1ccc([O-])c(=O)cc1[C@@H](NC(C)=O)CC2.[Cu+2] | 40.4% | 41.1% | 12.8% | -18.8% (active) | 19.3% | 11% | 8.67% (active) | -14.9% (active) | 6.75% (active) |
| CN[C@@]1(c2ccccc2Cl)CCCC[C@@H]1NCC1CCCO1 (some centres not stated) | 101% | 93% | 102% | 102% | 102% | 98.6% | 105% | 101% | 108% |
| CCOc1ccc(/C=C/[N+](=O)[O-])cc1 | 100% | 86% | 80.8% | 20.1% | 66.6% | 28.5% | -31.6% (active) | 23.7% | 70.7% |
| OCCNC(Cc1ccccc1)c1ccc2c(c1)OCO2 (configuration not stated) | 102% | 60% | 81.2% | 108% | 109% | 92.9% | 86.3% | 99.3% | 101% |
| Fc1c[c-]c(-c2ccccn2)c(F)c1.[CH3-].[Pt+2].c1ccc([PH+](c2ccccc2)c2ccccn2)cc1 | 32.1% | -7.66% (active) | -1.42% (active) | -50.5% (active) | -11.6% (active) | -16.3% (active) | -43.8% (active) | 20.2% | 10.4% |
| CCOP1(=O)CC(C)=C(Cl)C(P(=O)(OCC)OCC)C1 (configuration not stated) | 85.8% | 96.4% | 112% | 114% | 97.3% | 99.7% | 107% | 86.3% | 114% |
| c1cnc2[nH]cc(-c3csc(-c4cn(CCCCN5CCCCC5)c5ccccc45)n3)c2c1 | 89.8% | 79.4% | 105% | 80.5% | 76.8% | 58.9% | 81.8% | 95.6% | 85.5% |
| C#Cc1ccc2c(c1)C(c1ccccc1)=NCC(=O)N2C | 17.1% | 51.6% | 45.2% | 11.4% | 30.6% | 18.4% | 18.9% | 70.5% | 28.8% |
| COC(=O)C12CC(NC(=O)c3csc([C@@H](C[C@H](C(C)C)N(C)C(=O)[C@@H](NC(=O)[C@H]4CCCCN4C)C4CC4)OC(C)=O)n3)(C1)C2 | 43.7% | 43.4% | -10.9% (active) | -40.9% (active) | 25.4% | 19.2% | 1.78% (active) | 21.8% | 1.43% (active) |
| COc1ccc(/C(C)=C(\c2ccc(OCCN3CCOCC3)cc2)c2ccc(OC(=O)Cc3ccccc3)cc2)cc1 | 102% | 65.4% | 108% | 107% | 111% | 71.7% | 104% | 102% | 103% |
| CC[C@H](C)[C@H](NC(=O)c1cccn1C)C(=O)N(C)[C@H](C[C@@H](OC(C)=O)c1nc(C(=O)N[C@@H](Cc2ccccc2)C[C@H](C)C(=O)OC)cs1)C(C)C | 7.66% (active) | 64% | -27% (active) | -18.2% (active) | 26.2% | 15% | -3.74% (active) | 18.4% | 10% |
| C=CCCCN=C=S | 87.2% | 47.3% | 67.1% | 61.2% | 66.5% | 40.5% | 44.7% | 102% | 49.9% |
| NC(=O)CNc1ccc([As]=[As]c2ccc(NCC(N)=O)cc2)cc1 (configuration not stated) | 65.6% | 33.3% | 31.6% | 61.7% | 24.6% | 22.9% | 54.7% | 79.1% | 88.5% |
| O=C(CC1(O)C(=O)Nc2ccc(Cl)cc21)c1ccc(C(=O)NCC2CCC3(CC2)OOC2(CCCCC2)OO3)cc1 (configuration not stated) | 58.3% | -24.7% (active) | 48.8% | 8.39% (active) | -49% (active) | 37.4% | 41.6% | 83.6% | 9.65% (active) |
| COc1ccc(Nc2ccc([N+](=O)[O-])cc2[N+](=O)[O-])cc1CN(CCCl)CCCl | 26.9% | 22.6% | 40.1% | 55.2% | 20.3% | 19.3% | 20.8% | 37.7% | 53.1% |
| Cn1cc(-c2csc(-c3cn(CCCCN4CCCCC4)c4ccc(F)cc34)n2)c2cccnc21 | 81.7% | 81.5% | 81.1% | -91.1% (active) | -69.9% (active) | -55.9% (active) | 94.9% | 96.5% | 82.5% |
| Clc1ccc(N2COOC3(OOC2)C2CC4CC(C2)CC3C4)cc1 | -13.3% (active) | 49.1% | 68.7% | 53.1% | 75.3% | 71.7% | 50.4% | 102% | 36% |
| COc1cccc(/C=C/[N+](=O)[O-])c1 | 92.6% | 41.7% | 29.5% | -25.3% (active) | 77.5% | -11.2% (active) | -60.9% (active) | -87.9% (active) | 15.6% |
| ClCCN(CCCl)c1ccc(OCc2ccccc2)cc1 | 56.7% | 68.4% | 42.7% | 75% | 60.9% | 31.7% | 55.9% | 89.1% | 90.5% |
